Results on 16 compounds are retold here after PubChem BioAssay (EPA / NIEHS).

Where “and” joins values, the source holds several entries; their conditions need not be identical. Equal entries are not always repeated. Records with an inconclusive call do not appear. Calls of active or inactive are those of the source. Rule for the calls: active = hit-call score of the fitted dose curve at least 0.9, where 1 is the maximum; inconclusive = response in the unintended direction; inactive = score below 0.9.

A word on the AC50: it is the midpoint of the concentration-response curve, whichever way the signal moves.

The test system of one experiment is DIO1 (gene 1733). Put plainly: CCTE_GLTED_hDIO1: CCTE's human Deiodinase 1 (DIO1) Inhibition Assay, Great Lakes Toxicology and Ecology Division (GLTED) Lab (AID 2283987).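 Note: isolated human DIO1 enzyme in a cell-free setup rather than cells; enzyme activity read as free iodide liberated from substrate via Sandell-Kolthoff colorimetry.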 In outline: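 Cell-free hDIO1 assay, triplicate plates. Absorbance of the Sandell-Kolthoff reaction reports enzyme-liberated iodide; iodinated chemicals or nitrite, iron and thiocyanate may interfere.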
Regarding `NS(=O)(=O)C(F)(F)C(F)(F)C(F)(F)C(F)(F)C(F)(F)C(F)(F)C(F)(F)C(F)(F)F`, the half-maximal activity concentration (AC50) was 26.8 µM (active).

With `CC#Cc1cc(C)nc(Nc2ccccc2)n1`, the AC50 is 27 µM (active).

On to `O=C(O)C(F)(F)C(F)(F)C(F)(F)C(F)(F)C(F)(F)C(F)(F)C(F)(F)C(F)(F)C(F)(F)F`, for which the AC50 is 103 µM (active) and 70.6 µM (active). Turning to `CCCCCCCCCC[N+](C)(C)CCCCCCCCCC`, the concentration at half-maximal activity (AC50) was 40.7 µM (active). Still for that read-out and setting: the same measure for `CCCCCCCCCc1ccc(O)cc1`: 90.3 µM (active).

The next experiment deals with Nucleoli Translocation, AR (gene 367) (UniProt P10275). Put plainly: UPITT_HCI_U2OS_AR_TIF2_Nucleoli_Antagonist: University of Pittsburgh U2OS Androgen Receptor-Transcriptional Intermediary Factor 2 (AR-TIF2) Antagonism High Content Imaging Assay for Nucleoli Translocation (AID 2283997). An outline of the steps: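 An antagonist-mode imaging screen: engineered U2OS (AR-RFP, TIF2-GFP) exposed to 20 uM compound, 0.2% DMSO. Activity reflects nucleolar red fluorescence change relative to DHT baseline.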
Sequence of Nucleoli Translocation, AR (gene 367) (P10275 whole entry, looked up): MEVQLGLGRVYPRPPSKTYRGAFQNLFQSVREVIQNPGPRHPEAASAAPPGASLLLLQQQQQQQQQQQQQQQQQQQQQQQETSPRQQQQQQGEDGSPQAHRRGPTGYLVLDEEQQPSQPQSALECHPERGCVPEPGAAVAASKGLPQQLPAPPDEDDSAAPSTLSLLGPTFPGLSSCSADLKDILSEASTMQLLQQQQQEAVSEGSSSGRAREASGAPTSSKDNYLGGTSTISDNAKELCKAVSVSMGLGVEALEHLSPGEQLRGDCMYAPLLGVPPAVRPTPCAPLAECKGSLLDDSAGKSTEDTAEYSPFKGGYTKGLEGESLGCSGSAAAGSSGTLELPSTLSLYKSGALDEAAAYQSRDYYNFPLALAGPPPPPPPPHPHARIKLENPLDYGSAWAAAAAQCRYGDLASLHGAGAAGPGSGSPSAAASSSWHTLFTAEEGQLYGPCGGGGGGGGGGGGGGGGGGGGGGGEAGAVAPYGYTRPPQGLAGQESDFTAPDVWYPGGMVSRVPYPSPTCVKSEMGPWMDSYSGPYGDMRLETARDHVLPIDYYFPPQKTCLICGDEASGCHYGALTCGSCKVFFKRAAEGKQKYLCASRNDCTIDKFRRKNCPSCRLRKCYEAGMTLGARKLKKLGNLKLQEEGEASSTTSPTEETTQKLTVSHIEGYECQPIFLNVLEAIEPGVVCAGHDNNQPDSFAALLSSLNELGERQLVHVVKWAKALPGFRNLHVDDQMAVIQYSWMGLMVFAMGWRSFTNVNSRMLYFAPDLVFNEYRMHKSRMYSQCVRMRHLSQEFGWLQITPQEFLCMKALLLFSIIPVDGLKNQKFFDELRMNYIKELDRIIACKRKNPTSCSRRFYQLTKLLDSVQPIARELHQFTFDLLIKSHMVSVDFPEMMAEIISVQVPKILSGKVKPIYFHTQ
As for `CCNc1nc(NC(C)C)nc(SC)n1`, the compound was called inactive.

As for `c1ccc(-c2ccccc2)cc1`, the call was inactive. In the case of `CCOC(=O)C(O)(c1ccc(Cl)cc1)c1ccc(Cl)cc1`, the AC50 was 13.3 µM (active).

For the compound `O=C(NC(=O)c1c(F)cccc1F)Nc1cc(Cl)c(OC(F)(F)C(F)F)c(Cl)c1`, the compound was called inactive. Same read-out and setting: the same measure for `O=C(N[C@H]1CN2CCC1CC2)c1cc2ccoc2cn1`: “inactive”; for `Cc1ccccc1CO[C@@H]1C[C@@]2(C(C)C)CC[C@]1(C)O2`: “inactive”; for `c1cc2ccc3cccc4ccc(c1)c2c34`: “inactive”. Regarding `C=CC(=O)NCNC(=O)C=C`, the compound was classed as inactive. In the case of `NS(=O)(=O)C(F)(F)C(F)(F)C(F)(F)C(F)(F)C(F)(F)C(F)(F)C(F)(F)C(F)(F)F`, the AC50 was 82.7 µM (active). In the case of `CC1=C2C[C@H]3[C@@H](CC=C4C[C@@H](O)CC[C@@]43C)[C@@H]2CC[C@]12O[C@@H]1C[C@H](C)CN[C@H]1[C@H]2C`, the compound was called inactive. For `CCCCCCCCOC(=O)c1ccccc1C(=O)OCCCCCCCC`, the call was inactive.

The next experiment shares this target. Put plainly: UPITT_HCI_U2OS_AR_TIF2_Nucleoli_Agonist: University of Pittsburgh U2OS Androgen Receptor-Transcriptional Intermediary Factor 2 (AR-TIF2) Agonism High Content Imaging Assay for Nucleoli Translocation (AID 2283998). In outline:
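Red-tagged human androgen receptor co-expressed with GFP-tagged TIF2 serves as the binding reporter. Primary testing used 20 uM final (0.2% DMSO); follow-up dose response covered 0.195 to 50 uM final (0.5% DMSO).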
`c1ccc(-c2ccccc2)cc1`: the compound was called inactive.

On to `CCOC(=O)C(O)(c1ccc(Cl)cc1)c1ccc(Cl)cc1`, for which the half-maximal activity concentration (AC50) is 50 µM (active). On to `O=C(NC(=O)c1c(F)cccc1F)Nc1cc(Cl)c(OC(F)(F)C(F)F)c(Cl)c1`, for which the compound was called inactive.

Regarding `CCC(=O)O[C@H]1CC[C@H]2[C@@H]3CCC4=CC(=O)CC[C@]4(C)[C@H]3CC[C@]12C`, the concentration at half-maximal activity (AC50) is 0.00109 µM (active).

Take `O=C(N[C@H]1CN2CCC1CC2)c1cc2ccoc2cn1`: the compound was called inactive.

For `Cc1ccccc1CO[C@@H]1C[C@@]2(C(C)C)CC[C@]1(C)O2`, the outcome was inactive. Still for that read-out and setting: the same measure for `c1cc2ccc3cccc4ccc(c1)c2c34`: “inactive”; for `C=CC(=O)NCNC(=O)C=C`: “inactive”. Consider `NS(=O)(=O)C(F)(F)C(F)(F)C(F)(F)C(F)(F)C(F)(F)C(F)(F)C(F)(F)C(F)(F)F`, for which the AC50 is 30.9 µM (active). As for `CC1=C2C[C@H]3[C@@H](CC=C4C[C@@H](O)CC[C@@]43C)[C@@H]2CC[C@]12O[C@@H]1C[C@H](C)CN[C@H]1[C@H]2C`, the compound was classed as inactive.
